Reference: publication PMC7862700, “An all-to-all approach to the identification of sequence-specific readers for epigenetic DNA modifications on cytosine”

Legend:
Assay in all cases: DAPPL (digital affinity profiling via proximity ligation, sequencing); 10 mM Tris-HCl pH 7.5, 50 mM NaCl, 1 mM DTT, 4% glycerol, room temperature, 30 min; GST-TFs on glutathione beads, 16-mer random dsDNA library, 0.1% formaldehyde crosslink after washing; high values mean tight binding
Settings in all cases: protein: recombinant; tags: N-terminal GST; dsDNA, one strand shown
[1] = target: T1, FLI1 (Homo sapiens, UniProt Q01543 1-452)
T1 sequence: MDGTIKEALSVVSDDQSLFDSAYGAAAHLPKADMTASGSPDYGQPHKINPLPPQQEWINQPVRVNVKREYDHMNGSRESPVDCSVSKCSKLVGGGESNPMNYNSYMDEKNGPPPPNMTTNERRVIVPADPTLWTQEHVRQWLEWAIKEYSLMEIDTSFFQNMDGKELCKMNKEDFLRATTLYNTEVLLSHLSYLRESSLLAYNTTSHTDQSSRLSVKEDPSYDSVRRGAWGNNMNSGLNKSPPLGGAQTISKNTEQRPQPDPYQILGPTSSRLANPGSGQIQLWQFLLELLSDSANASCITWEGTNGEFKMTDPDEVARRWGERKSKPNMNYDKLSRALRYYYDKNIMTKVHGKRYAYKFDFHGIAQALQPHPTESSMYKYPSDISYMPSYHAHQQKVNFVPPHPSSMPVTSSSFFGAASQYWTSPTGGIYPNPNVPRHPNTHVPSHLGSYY
Procedure, shortened: (§1)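 Pools were built from human transcription factors expressed in yeast as GST fusions, captured on glutathione beads and DNA-barcoded, along with a tag-only sample. Incubation with 200 nmole of a 16-mer random double-stranded DNA library lasted 30 min at room temperature in Tris/NaCl/DTT/glycerol buffer, and was followed by washing, 0.1% formaldehyde crosslinking, proximity ligation, PCR amplification and Illumina NextSeq500 sequencing. Binding signal is the quotient of each hexamer's read frequency for a factor and its frequency for the tag-only sample.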

[2] = target: T2, GABPA (Homo sapiens, UniProt Q06546 1-454)
T2 sequence: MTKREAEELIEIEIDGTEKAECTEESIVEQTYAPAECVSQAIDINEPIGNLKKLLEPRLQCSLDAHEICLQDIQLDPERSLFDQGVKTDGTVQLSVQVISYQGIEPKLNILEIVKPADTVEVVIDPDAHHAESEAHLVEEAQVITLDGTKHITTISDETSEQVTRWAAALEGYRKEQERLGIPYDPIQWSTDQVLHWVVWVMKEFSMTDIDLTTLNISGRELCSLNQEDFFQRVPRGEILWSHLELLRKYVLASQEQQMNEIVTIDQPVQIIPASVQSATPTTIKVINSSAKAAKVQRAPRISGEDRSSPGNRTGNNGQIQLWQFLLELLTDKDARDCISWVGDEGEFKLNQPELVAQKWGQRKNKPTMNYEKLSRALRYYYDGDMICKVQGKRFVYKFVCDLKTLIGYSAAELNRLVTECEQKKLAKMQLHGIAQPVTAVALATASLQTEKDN
Procedure, shortened: as §1

[3] = target: T3, ERG (Homo sapiens, UniProt P11308 1-479)
T3 sequence: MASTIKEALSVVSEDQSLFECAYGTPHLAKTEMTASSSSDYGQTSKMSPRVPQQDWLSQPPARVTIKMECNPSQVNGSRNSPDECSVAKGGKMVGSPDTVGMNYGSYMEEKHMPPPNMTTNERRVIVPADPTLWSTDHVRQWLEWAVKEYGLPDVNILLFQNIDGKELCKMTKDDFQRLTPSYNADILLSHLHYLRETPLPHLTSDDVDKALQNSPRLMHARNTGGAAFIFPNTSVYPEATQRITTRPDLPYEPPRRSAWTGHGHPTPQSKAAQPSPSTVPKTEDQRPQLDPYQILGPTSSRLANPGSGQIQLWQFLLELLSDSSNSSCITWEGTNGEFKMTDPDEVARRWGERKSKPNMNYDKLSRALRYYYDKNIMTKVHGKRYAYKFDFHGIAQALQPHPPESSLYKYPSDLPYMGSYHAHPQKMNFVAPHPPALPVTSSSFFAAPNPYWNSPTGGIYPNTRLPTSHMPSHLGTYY
Procedure, shortened: as §1

[4] = target: ELF1 (Homo sapiens, UniProt P32519 1-619)
ELF1, sequence (P32519 whole entry): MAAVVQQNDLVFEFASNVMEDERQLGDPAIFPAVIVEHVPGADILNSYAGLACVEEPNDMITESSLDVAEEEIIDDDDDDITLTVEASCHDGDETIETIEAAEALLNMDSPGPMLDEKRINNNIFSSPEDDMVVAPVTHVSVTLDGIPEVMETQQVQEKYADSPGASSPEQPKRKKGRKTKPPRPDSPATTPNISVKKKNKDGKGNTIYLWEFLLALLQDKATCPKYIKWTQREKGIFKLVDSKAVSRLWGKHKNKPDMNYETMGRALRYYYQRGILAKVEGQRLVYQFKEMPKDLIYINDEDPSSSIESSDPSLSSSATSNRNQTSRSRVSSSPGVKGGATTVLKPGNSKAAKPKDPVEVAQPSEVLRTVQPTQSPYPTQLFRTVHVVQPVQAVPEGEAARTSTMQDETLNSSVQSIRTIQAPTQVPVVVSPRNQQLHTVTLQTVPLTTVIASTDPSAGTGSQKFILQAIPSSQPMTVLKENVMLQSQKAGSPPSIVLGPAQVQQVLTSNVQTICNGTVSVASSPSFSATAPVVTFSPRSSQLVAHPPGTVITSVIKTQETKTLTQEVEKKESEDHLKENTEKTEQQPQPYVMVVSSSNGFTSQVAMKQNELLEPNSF
Procedure, shortened: as §1

[5] = target: SPIB (Homo sapiens, UniProt Q01892 1-262)
SPIB, sequence (Q01892 whole entry): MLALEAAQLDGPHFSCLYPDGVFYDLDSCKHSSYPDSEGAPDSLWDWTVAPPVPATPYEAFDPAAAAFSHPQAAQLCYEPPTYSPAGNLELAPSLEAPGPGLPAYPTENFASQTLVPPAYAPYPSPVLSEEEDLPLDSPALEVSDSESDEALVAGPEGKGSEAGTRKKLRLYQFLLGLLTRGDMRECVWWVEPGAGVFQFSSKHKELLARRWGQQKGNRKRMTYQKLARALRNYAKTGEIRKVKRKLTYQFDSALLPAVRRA
Procedure, shortened: as §1

[6] = target: ETV5 (Homo sapiens, UniProt P41161 1-510)
ETV5, sequence (P41161 whole entry): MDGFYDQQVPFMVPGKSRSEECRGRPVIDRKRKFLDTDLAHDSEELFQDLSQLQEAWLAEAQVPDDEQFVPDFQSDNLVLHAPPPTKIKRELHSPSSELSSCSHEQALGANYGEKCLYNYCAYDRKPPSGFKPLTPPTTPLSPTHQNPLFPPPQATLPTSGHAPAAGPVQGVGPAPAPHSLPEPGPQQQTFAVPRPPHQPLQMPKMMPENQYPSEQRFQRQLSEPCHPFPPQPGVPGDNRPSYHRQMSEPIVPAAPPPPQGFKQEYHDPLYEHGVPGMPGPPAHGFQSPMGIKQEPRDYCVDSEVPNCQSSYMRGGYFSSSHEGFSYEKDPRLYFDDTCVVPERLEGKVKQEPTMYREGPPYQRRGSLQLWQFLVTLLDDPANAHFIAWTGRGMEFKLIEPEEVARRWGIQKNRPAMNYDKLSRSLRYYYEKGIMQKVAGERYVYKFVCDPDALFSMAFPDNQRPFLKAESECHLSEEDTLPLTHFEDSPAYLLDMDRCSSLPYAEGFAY
Procedure, shortened: as §1

[7] = target: ELF4 (Homo sapiens, UniProt Q99607 1-663)
ELF4, sequence (Q99607 whole entry): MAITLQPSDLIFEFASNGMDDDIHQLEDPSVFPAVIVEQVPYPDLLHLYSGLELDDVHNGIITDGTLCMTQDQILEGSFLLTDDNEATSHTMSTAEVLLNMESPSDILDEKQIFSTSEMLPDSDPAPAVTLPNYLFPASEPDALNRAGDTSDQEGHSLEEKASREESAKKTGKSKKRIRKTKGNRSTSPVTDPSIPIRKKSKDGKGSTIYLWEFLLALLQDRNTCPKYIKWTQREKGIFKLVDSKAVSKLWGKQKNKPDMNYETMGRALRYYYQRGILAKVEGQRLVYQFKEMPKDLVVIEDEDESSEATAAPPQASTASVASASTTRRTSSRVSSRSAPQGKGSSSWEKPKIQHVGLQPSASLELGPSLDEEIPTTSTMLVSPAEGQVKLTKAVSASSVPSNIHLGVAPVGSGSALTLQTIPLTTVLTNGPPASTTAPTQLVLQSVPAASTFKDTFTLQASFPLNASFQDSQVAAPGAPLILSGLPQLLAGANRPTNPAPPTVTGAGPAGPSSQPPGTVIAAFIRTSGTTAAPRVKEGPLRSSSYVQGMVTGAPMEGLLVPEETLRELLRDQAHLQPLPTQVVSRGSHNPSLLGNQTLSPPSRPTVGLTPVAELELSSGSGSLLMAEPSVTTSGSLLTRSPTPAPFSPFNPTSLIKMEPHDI
Procedure, shortened: as §1

[8] = target: T4, ELF3 (Homo sapiens, UniProt P78545 1-371)
T4 sequence: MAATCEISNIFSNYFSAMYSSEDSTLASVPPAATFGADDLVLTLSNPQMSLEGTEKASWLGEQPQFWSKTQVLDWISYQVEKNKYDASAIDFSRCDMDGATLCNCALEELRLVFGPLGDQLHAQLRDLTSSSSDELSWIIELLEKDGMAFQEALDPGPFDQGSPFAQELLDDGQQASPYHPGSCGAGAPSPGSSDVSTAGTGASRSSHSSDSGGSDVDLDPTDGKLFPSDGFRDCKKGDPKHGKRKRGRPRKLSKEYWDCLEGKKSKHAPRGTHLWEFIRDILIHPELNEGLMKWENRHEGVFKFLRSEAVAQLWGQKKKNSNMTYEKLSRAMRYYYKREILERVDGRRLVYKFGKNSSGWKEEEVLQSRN
Procedure, shortened: as §1

[9] = target: ETV1 (Homo sapiens, UniProt P50549 1-477)
ETV1, sequence (P50549 whole entry): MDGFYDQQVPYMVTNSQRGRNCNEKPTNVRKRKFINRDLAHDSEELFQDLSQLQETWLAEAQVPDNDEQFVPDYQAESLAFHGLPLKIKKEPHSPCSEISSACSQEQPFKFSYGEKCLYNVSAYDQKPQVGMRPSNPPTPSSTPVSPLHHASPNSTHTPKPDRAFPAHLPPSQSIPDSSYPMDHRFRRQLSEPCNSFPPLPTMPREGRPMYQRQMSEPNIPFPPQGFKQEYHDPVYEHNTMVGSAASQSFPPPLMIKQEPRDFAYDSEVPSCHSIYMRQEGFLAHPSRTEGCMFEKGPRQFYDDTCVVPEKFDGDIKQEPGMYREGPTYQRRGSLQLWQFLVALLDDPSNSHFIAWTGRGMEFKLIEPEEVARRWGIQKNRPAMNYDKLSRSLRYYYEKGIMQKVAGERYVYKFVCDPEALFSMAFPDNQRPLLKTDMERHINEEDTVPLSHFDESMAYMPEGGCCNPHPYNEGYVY
Procedure, shortened: as §1

[10] = target: T5, ETV3L (Homo sapiens, UniProt Q6ZN32 1-361)
T5 sequence: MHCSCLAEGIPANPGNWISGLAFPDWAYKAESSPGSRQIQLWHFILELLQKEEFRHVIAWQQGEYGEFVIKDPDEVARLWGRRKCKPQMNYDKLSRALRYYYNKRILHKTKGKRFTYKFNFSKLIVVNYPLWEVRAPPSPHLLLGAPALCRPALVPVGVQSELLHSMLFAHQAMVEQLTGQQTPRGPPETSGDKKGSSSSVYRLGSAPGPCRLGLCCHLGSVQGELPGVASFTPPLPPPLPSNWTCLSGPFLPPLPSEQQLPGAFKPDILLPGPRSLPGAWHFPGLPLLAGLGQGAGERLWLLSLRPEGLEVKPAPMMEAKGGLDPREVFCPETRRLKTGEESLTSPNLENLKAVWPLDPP
Procedure, shortened: as §1

[11] = target: ETV6 (Homo sapiens, UniProt P41212 1-452)
ETV6, sequence (P41212 whole entry): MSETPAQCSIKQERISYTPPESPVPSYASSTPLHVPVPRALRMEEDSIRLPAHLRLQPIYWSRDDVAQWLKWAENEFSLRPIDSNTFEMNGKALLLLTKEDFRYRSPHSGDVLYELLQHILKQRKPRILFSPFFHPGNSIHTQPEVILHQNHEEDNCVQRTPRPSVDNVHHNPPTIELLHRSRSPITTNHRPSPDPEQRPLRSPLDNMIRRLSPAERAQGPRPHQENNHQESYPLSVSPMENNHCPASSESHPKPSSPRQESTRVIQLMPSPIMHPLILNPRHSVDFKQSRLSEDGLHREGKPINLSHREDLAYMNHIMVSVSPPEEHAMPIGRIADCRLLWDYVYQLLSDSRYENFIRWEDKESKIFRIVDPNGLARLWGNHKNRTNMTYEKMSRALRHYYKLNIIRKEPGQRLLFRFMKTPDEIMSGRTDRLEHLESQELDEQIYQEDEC
Procedure, shortened: as §1

[12] = target: T6, ELK1 (Homo sapiens, UniProt P19419 1-428)
T6 sequence: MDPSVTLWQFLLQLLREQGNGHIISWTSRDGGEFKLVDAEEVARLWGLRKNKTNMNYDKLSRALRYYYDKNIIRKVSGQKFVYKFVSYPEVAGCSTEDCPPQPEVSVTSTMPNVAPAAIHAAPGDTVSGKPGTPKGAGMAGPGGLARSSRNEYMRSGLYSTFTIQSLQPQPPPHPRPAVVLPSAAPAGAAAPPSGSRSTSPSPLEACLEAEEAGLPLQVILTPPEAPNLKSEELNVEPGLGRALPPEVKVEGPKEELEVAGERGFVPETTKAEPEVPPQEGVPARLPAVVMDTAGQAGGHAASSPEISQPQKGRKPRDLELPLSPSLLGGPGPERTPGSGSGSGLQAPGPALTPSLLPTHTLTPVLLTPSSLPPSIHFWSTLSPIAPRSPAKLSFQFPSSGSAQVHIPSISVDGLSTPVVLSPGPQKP
Procedure, shortened: as §1

[13] = target: T7, EHF (Homo sapiens, UniProt Q9NZC4 1-300)
T7 sequence: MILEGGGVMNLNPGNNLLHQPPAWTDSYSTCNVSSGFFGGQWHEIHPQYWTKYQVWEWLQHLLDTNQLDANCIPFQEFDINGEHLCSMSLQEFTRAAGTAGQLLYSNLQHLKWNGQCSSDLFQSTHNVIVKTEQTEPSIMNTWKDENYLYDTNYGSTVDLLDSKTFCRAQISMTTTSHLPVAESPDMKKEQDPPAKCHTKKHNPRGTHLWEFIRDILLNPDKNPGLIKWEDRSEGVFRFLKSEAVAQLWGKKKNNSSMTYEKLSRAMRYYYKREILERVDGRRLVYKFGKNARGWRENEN
Procedure, shortened: as §1

[14] = target: SPI1 (Homo sapiens, UniProt P17947 1-270)
Procedure, shortened: as §1

[15] = target: T8, ETV2 (Homo sapiens, UniProt O00321 1-342)
T8 sequence: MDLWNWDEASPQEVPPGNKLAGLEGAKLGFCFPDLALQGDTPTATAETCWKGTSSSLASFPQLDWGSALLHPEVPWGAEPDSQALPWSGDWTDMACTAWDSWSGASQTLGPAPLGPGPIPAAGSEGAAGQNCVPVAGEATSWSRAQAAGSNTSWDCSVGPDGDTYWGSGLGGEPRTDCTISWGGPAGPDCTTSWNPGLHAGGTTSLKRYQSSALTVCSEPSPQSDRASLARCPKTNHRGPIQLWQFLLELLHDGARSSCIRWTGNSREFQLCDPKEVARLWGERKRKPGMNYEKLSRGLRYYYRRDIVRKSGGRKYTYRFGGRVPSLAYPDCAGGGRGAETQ
Procedure, shortened: as §1

[16] = target: T9, ERF (Homo sapiens, UniProt P50548 1-548)
T9 sequence: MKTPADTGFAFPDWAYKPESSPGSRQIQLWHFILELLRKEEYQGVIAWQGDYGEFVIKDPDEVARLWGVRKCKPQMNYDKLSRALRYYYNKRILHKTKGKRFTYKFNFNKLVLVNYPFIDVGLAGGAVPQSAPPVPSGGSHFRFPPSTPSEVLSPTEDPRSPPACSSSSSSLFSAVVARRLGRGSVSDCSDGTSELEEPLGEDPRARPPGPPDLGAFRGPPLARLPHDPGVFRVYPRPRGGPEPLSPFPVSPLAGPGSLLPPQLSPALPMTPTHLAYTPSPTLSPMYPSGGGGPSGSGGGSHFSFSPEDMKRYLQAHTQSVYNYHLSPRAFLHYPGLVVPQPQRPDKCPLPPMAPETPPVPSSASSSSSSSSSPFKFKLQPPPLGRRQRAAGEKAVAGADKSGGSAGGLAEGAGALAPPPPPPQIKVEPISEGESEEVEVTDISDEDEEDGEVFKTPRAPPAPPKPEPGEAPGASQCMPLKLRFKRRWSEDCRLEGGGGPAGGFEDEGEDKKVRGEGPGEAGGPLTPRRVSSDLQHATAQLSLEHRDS
Procedure, shortened: as §1

[17] = target: T10, ETV3 (Homo sapiens, UniProt P41162-2 1-143)
T10 sequence: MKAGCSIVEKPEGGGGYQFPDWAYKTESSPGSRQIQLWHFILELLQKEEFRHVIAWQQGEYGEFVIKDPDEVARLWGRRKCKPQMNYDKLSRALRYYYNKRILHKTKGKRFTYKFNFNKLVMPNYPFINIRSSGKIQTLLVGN
Procedure, shortened: as §1

[18] = target: T11, FEV (Homo sapiens, UniProt Q99581 1-238)
T11 sequence: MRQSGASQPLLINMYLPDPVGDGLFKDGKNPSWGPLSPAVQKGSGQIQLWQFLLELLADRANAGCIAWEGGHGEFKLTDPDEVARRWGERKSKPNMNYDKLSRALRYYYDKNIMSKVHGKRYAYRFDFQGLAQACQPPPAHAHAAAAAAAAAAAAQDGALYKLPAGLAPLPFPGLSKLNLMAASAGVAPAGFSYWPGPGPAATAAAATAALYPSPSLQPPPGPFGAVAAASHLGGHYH
Procedure, shortened: as §1

[19] = target: T12, ETV7 (Homo sapiens, UniProt Q9Y603 1-341)
T12 sequence: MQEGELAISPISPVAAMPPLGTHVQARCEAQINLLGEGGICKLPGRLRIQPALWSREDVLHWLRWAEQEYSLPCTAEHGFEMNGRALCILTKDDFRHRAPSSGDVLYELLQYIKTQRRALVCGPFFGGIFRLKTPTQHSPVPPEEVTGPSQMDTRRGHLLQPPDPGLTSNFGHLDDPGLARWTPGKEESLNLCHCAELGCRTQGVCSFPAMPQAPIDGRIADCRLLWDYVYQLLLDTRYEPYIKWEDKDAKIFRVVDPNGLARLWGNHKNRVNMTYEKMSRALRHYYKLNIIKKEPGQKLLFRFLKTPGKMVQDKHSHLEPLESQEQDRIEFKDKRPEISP
Procedure, shortened: as §1

Sequence	binding signal [1]	binding signal [2]	binding signal [3]	binding signal [4]	binding signal [5]	binding signal [6]	binding signal [7]	binding signal [8]	binding signal [9]	binding signal [10]	binding signal [11]	binding signal [12]	binding signal [13]	binding signal [14]	binding signal [15]	binding signal [16]	binding signal [17]	binding signal [18]	binding signal [19]
GGCTCG	1.06 fold enrichment (6-mer frequency, TF over GST control)	1.02 fold enrichment (6-mer frequency, TF over GST control)	1.02 fold enrichment (6-mer frequency, TF over GST control)	1.05 fold enrichment (6-mer frequency, TF over GST control)	1.12 fold enrichment (6-mer frequency, TF over GST control)	1.01 fold enrichment (6-mer frequency, TF over GST control)	1.06 fold enrichment (6-mer frequency, TF over GST control)	1 fold enrichment (6-mer frequency, TF over GST control)	1.01 fold enrichment (6-mer frequency, TF over GST control)	1.09 fold enrichment (6-mer frequency, TF over GST control)	1.06 fold enrichment (6-mer frequency, TF over GST control)								
ATAAGG	1.07 fold enrichment (6-mer frequency, TF over GST control)	1.02 fold enrichment (6-mer frequency, TF over GST control)	1.07 fold enrichment (6-mer frequency, TF over GST control)		1.01 fold enrichment (6-mer frequency, TF over GST control)	1.04 fold enrichment (6-mer frequency, TF over GST control)	1.06 fold enrichment (6-mer frequency, TF over GST control)	1.1 fold enrichment (6-mer frequency, TF over GST control)	1.03 fold enrichment (6-mer frequency, TF over GST control)	1.01 fold enrichment (6-mer frequency, TF over GST control)	1.07 fold enrichment (6-mer frequency, TF over GST control)	1.01 fold enrichment (6-mer frequency, TF over GST control)	1.05 fold enrichment (6-mer frequency, TF over GST control)	1.05 fold enrichment (6-mer frequency, TF over GST control)	1.02 fold enrichment (6-mer frequency, TF over GST control)	1.05 fold enrichment (6-mer frequency, TF over GST control)	1.05 fold enrichment (6-mer frequency, TF over GST control)		
TGTGGC	1.05 fold enrichment (6-mer frequency, TF over GST control)	1.03 fold enrichment (6-mer frequency, TF over GST control)	1.07 fold enrichment (6-mer frequency, TF over GST control)		1.09 fold enrichment (6-mer frequency, TF over GST control)	1.01 fold enrichment (6-mer frequency, TF over GST control)	1.02 fold enrichment (6-mer frequency, TF over GST control)	1.02 fold enrichment (6-mer frequency, TF over GST control)	1.05 fold enrichment (6-mer frequency, TF over GST control)	1.06 fold enrichment (6-mer frequency, TF over GST control)	1.19 fold enrichment (6-mer frequency, TF over GST control)		1.02 fold enrichment (6-mer frequency, TF over GST control)	1.14 fold enrichment (6-mer frequency, TF over GST control)	1.23 fold enrichment (6-mer frequency, TF over GST control)			1.13 fold enrichment (6-mer frequency, TF over GST control)	1.01 fold enrichment (6-mer frequency, TF over GST control)
